# Platelet DG rel: inhibitors of platelet dense granule secretion, primary screen, cell-based, MLPCN, human platelets | human platelet-rich plasma, SFLLRN dense granule ATP release, luminescence | actives 0.22% (n = 300,000) | inhibition, %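 (compounds screened at 7.5 µM in platelet-rich plasma)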 | AID 1663, 2009;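 active = mean replicate score, as percent of positive control, at or above 50; inconclusive = mean below 50 but at least one replicate at or above 50; inactive = mean and every replicate below 50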
# SENP8 block-1: human SENP8 protease inhibitors, primary screen, biochemical, fluorescence, Nedd8 protein substrate, uHTS; AID 602440, 2012; Sentrin-specific protease 8 (Homo sapiens), Q96LD8; inhibition, % at 20 µM; actives 0.64% (n = 360,000); recombinant SENP8; in the data active = inhibition mostly above about 40%, no sharp cut-off; inactive = mostly below about 27%
# Target sequence (Q96LD8 whole entry, looked up): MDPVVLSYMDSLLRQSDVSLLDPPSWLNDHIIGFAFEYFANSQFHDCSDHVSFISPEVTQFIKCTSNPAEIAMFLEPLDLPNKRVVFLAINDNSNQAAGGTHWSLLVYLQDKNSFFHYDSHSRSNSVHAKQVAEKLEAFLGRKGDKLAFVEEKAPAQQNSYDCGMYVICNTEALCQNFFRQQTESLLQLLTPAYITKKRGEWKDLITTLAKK
# SENP7 block: SENP7 protease inhibitors, primary screen, biochemical, luminescence, uHTS; Sentrin-specific protease 7 (Homo sapiens), Q9BQF6; recombinant SENP7, Z-RLRGG-aminoluciferin luminescence, 40 min; inhibition, % at 5 µM; actives 1.5% (n = 330,000);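 active = inhibition above about 50% at the single test dose, limit read from the data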;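 note: plate controls were DMSO with enzyme for no effect and no enzyme buffer wells for full effect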
# Target sequence (Q9BQF6 706-1050 limits assumed): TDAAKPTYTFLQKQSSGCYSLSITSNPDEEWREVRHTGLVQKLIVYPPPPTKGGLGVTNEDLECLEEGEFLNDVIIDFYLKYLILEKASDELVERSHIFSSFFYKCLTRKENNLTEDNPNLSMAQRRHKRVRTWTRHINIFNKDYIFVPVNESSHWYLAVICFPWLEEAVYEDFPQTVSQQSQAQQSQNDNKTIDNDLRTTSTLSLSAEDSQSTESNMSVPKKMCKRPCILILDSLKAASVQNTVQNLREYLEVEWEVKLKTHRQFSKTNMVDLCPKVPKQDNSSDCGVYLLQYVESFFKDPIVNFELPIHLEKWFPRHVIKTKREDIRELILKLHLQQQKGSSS
# SENP8 block-2: SENP8 protease inhibitors, primary screen, biochemical, luminescence; purified SENP8, Z-RLRGG-aminoluciferin cleavage; inhibition, % at 10 µM; Sentrin-specific protease 8 (Homo sapiens), Q96LD8; actives 1.2% (n = 330,000); in the data active = inhibition above about 50%
# SENP6 inh: SENP6 protease inhibitors, primary screen, biochemical, luminescence, uHTS; inhibition, % at 10 µM; actives 1.8% (n = 330,000); AID 2599, 2010; Sentrin-specific protease 6 (Homo sapiens), Q9GZR1; Recombinant SENP6 catalytic domain, aminoluciferin luminescence;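 active = inhibition above about 50% at the single tested dose, limit read from the data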;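 note: plate controls were DMSO wells with enzyme for no effect and DMSO wells lacking enzyme for full effect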
# Numbers without * were called inactive; ? = inconclusive; · = no result shown. This is a sample that favours compounds with a hit; in the whole collection about 2.4% have one here.
SMILES,Platelet DG rel,SENP8 block-1,SENP7 block,SENP8 block-2,SENP6 inh
COc1ccc(-c2nn(-c3ccccc3)cc2C(=O)N2CCN(C(=O)c3ccco3)CC2)cc1,·,3.2,8.2,1.2,0.0
O=C(NCc1cccs1)C(=O)c1cn(CC(=O)N2CCOCC2)c2ccccc12,-2.4,8.5,7.8,5.1,-7.6
CSCCC(C(=O)NC(C)(C)C)n1c(-c2ccc3c(c2)OCO3)nc2ccccc21 (configuration not stated),·,-28.5,·,·,·
CC(=O)Nc1nc(-c2ccc(Cl)cc2)ns1,14.1,-6.6,12.8,34.8,55.5*
C/C(=N\Nc1nc2ccccc2[nH]1)c1ccccn1,5.5,-3.7,-0.8,32.2,59.4*
O=C1/C(=C\c2ccc(Br)o2)Cc2ccccc21,-7.6,-43.1,21.9,43.2,72.8*
Cc1ccc(N=C2NC(=O)/C(=C/c3cccn3C)S2)c(C)c1,13.8,14.1,-6.4,-11.8,-11.9
Cc1cc(C(=O)N2CCC2(C)C(=O)Nc2ccc3[nH]ncc3c2)nn1C (configuration not stated),·,17.4,·,·,·
COCCCN(CC(=O)Nc1ccc(N2CCOCC2)cc1)S(=O)(=O)c1ccccc1,-9.5,7.2,-4.7,6.0,-3.1
COc1ccc(N=Nc2n(C)c3ccccc3[n+]2C)cc1,98.2*,·,·,·,·
O=C(Nc1ccc(Cl)cc1)c1cc(Br)ccc1OCC(=O)N1CCOCC1,7.4,3.5,-2.5,-1.5,-14.5
O=C(NCCC(=O)N1CCc2ccccc21)c1ccco1,-5.2,18.8,6.5,4.2,16.4
O=C(Nc1ccncc1)c1sc2ccccc2c1Cl,5.2,8.1,0.8,6.5,-8.3
O=C1NC(=O)/C(=C/c2ccc(-c3cc(C(=O)O)ccc3Cl)o2)S1,1.4,-327.4,20.4,9.4,22.7
O=[N+]([O-])c1cccnc1N/N=C/c1ccccc1O,43.4,10.1,97.1*,86.7*,93.0*
O=C(CCN1C(=O)/C(=C\C=C\c2ccccc2)SC1=S)Nc1cccc(C(=O)O)c1,-4.0,24.0,-10.8,55.4*,53.0*
CCOc1cccc(-c2c(C(=O)N/N=C/c3ccc(C)s3)nnn2-c2nonc2N)c1,64.6*,-48.6,3.3,-8.9,-8.1
O=[N+]([O-])c1cccc(-c2noc(-c3cccs3)n2)c1,-14.5,16.6,75.2*,33.9,56.3*
N#C/C(=N\Nc1ccc(Cl)cc1)C(=O)c1ccccc1,-1.1,45.5*,0.2,8.3,40.0
COc1cc(C(=O)Nc2ccc3c(c2)OCCO3)ccc1OC(C)C,6.7,13.1,-7.3,-16.8,-13.1
O=C(c1ccc(F)cc1)n1ccc(-c2cnc(-c3ccccc3)s2)n1,9.8,-457.2,85.0*,31.9,54.6*
Cc1cccn2cc(-c3c[nH]c4ccccc34)nc12,13.6,-399.6,-7.3,-3.3,-37.2
CC1CCC(NC(=O)c2[nH]c(C(F)(F)F)nc2-c2ccccc2)CC1 (configuration not stated),·,17.3,·,·,·
O=[N+]([O-])c1cccc(N/N=C/c2cccc(O)c2O)c1,4.2,58.2*,-17.4,2.0,-22.0
COc1cccc(Nc2ccccc2C(=O)O)c1,-4.9,12.9,-14.3,5.5,-4.7
SMILES,Platelet DG rel,SENP8 block-1,SENP7 block,SENP8 block-2,SENP6 inh
O=C(NC1CCCCC1)C(C1CC1)n1c(=O)c(-c2cc3ccccc3[nH]2)nc2ccccc21 (configuration not stated),·,-379.8,·,·,·
O=C(c1ccccc1)N1CCC(CC2CC(c3cccc(Br)c3)=NO2)(C(=O)NCC2CCCCC2)CC1 (configuration not stated),-4.4,50.4*,-10.1,-11.1,-18.7
Cc1nc(-c2ccccc2)sc1C(=O)O,3.2,9.2,35.7,39.7,42.8
CCCC1OC(c2ccco2)OCC1CC (configuration not stated),·,20.0,·,·,·
N#CC(C#N)=NNc1ccc(S(=O)(=O)N2CCCCC2)cc1,-0.9,47.1*,-0.7,3.0,16.8
CCN(CC)c1ccc(N2C(=O)CSC2=S)cc1,-3.1,54.6*,13.8,3.4,6.7
Cc1ccc(OC(=O)c2cccc([N+](=O)[O-])c2)c(-n2nc3ccccc3n2)c1,-20.5,15.8,90.0*,86.7*,93.0*
COc1ccc(C(C#N)N2N=C(c3ccccc3)CC2c2ccccc2)cc1OC (configuration not stated),-1.1,-8.3,73.0*,-10.4,28.4
Nc1nonc1-n1nnc(C(=O)N/N=C/c2cccc(F)c2)c1CN1CCCCCC1,3.5,-5.0,-6.1,-9.0,-8.3
Cc1nc(N2CCC(C)CC2)c2oc3ccccc3c2n1,60.0*,-48.9,-10.7,-8.0,-14.3
N#Cc1ccccc1OCC(=O)NCc1ccccc1CN1CCCC1,·,-18.3,1.6,-2.1,-10.3
O=C(O)c1cccc(NC(=S)NC(=O)c2ccc3ccccc3c2)c1,0.7,-4.1,71.3*,87.3*,92.8*
CC(=O)Nc1nc(C)c(-c2csc(Nc3ccccn3)n2)s1,0.3,-305.9,79.3*,74.0*,87.3*
N=C1/C(=C\c2ccc(-c3cccc(C(=O)O)c3)o2)C(=O)N=C2SC=C(c3ccccc3)N12,-4.7,-80.4,-2.6,46.1,79.4*
CCCCNC(=O)C1(C)CCN1C(=O)c1oc2ccccc2c1C (configuration not stated),·,11.9,·,·,·
Cc1ccc2[nH]c(=O)c3cc(C(=O)N(C)c4ccc(C)c(C)c4)sc3c2c1,74.4*,8.0,-4.6,-8.7,2.6
CCNC1=C(Cl)C(=O)c2ccccc2C1=O,-12.2,93.5*,30.0,15.3,41.3
CC(=O)c1c(C)oc2c1cc(O)c1ccccc12,-1.4,7.0,6.4,0.1,-18.1
CCCCOc1ccccc1C1C(C(=O)OC)=CN(CC)C=C1C(=O)OC,51.1*,-455.2,-1.7,-7.2,-12.4
CCCN1/C(=C2/SC(=S)N(CC)C2=O)C=Cc2ccccc21,6.8,41.3*,9.0,3.4,-2.3
Cc1ccc(NC2=C/C(=N/S(=O)(=O)c3cccs3)c3ccccc3C2=O)cc1C,5.7,60.6*,·,·,·
O=C(CCN1CCCCC1)NNC(=O)C12CC3CC(CC(C3)C1)C2,-3.0,5.4,1.9,-0.1,24.1
CCS(=O)(=O)N1Cc2cc(C(=O)NCCOC)nc(-c3cccc(-c4ccncc4)c3)c2[C@H]1CCO,·,5.9,·,·,·
CC(=O)c1ccc(S(=O)(=O)N(C)CCCC(=O)N2CCN(c3ncccn3)CC2)cc1,·,-18.8,-2.4,3.2,-13.0
COC(=O)c1cccc(N2CCCC2=O)c1,15.5,4.1,0.3,-5.2,-14.2
Cn1cccc1/C=N/NC(=O)c1sc2cc(Cl)ccc2c1Cl,4.0,·,-0.7,-7.5,-7.4
